Screens as filed in PubChem.
Compounds with a hit are over-represented: about 2.4% of the library has one in this group of screens.
UHRF1 binding: UHRF1 methyl-DNA binding inhibition | UHRF1 binding to methylated oligo, TR-FRET | 370,000 tested, 0.75% active | Q96T88 | inhibition, % at 4.4 µM | AID 687016; in the data active = inhibition above about 21%;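 note: UHRF1 SRA domain binding a hemimethylated CpG hairpin DNA probe; 0% = median of test compound wells and 100% = reference inhibitor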
MBD2 DNA inh: blocks human MBD2 binding to methylated DNA; Q9UBB5; TR-FRET, MBD2 binding to methylated oligonucleotide; inhibition, % at 4.4 µM; 370,000 tested, 0.31% active; AID 686964; in the data active = inhibition above about 13%
Target sequence (Q9UBB5 whole entry, looked up): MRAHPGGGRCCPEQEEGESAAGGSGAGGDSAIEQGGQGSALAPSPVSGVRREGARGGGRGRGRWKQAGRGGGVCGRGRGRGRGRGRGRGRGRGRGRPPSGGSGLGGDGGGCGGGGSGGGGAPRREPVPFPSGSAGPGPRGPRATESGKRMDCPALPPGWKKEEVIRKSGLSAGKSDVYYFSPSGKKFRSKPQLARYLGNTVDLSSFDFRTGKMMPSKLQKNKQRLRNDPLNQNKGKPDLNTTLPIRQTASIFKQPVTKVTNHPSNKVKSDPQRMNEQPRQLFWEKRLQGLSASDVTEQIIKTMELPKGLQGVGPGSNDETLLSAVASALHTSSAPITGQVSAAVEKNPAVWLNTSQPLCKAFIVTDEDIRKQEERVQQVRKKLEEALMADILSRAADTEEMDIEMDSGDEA
LEDGF integ inh: blocks HIV-1 LEDGF/p75-dependent DNA integration; TR-FRET IN-LEDGF/p75 DNA integration, Eu/Cy5; inhibition, % at 3.7 µM; 370,000 tested, 0.64% active; AID 743269;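 active = inhibition above the screen-wide mean plus 3 SD, cut at about 13% in these data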;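 note: signal is the Cy5 over europium emission ratio at 671 and 618 nm; 0% = plate median of compound wells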
PLC-gamma1 inh: inhibitors of human phospholipase C gamma1; P19174; purified PLC-gamma1, fluorogenic substrate, fluorescence; inhibition, % at 12.2 µM; 370,000 tested, 0.84% active
PLCb3 inh: inhibitors of human phospholipase C beta3. Purified PLC-beta3, fluorogenic substrate, fluorescence. Q01970. inhibition, % at 12.2 µM. 370,000 tested, 0.18% active; in the data active = inhibition above about 11%;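 note: 0% = median of compound wells on plate and 100% = full blocker control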
PLCg1 ctr: inhibits human PLC-gamma1 in PLC-beta3 counter-screen | purified PLC-gamma1, fluorogenic substrate, fluorescence | inhibition, % at 12.3 µM | 3,300 tested, 3.1% active | shares compounds with PLC-gamma1 inh
PLCbeta3 conf: human PLC-beta3 inhibition, confirmation; shares compounds with PLC-gamma1 inh; purified PLC-beta3, fluorogenic substrate fluorescence; inhibition, % at 12.3 µM; 3,300 tested, 1% active; AID 743261; in the data active = inhibition above about 11%
The depositor's hits bear a star. Cut-off read from the data, not from the text of the source, unless noted: active = inhibition above about 9.5%; inactive = the rest.

For CC[C@@H](CCCc1ccc(F)cc1)CN(Cc1ccc(OC)cc1)S(=O)(=O)c1ccc(C)cc1 the results were UHRF1 binding 1.8, MBD2 DNA inh 4.6, LEDGF integ inh -1.8, PLC-gamma1 inh -0.1 and PLCb3 inh -4.2.
For O=C([C@@H]1C[C@H]1c1ccccc1)N1CCC(Oc2cccnc2)CC1 the results were UHRF1 binding 0.3, MBD2 DNA inh -1.4, LEDGF integ inh 4.3, PLC-gamma1 inh 2.6 and PLCb3 inh 4.9.
Screening O=C(NC1CCCC1)C(c1ccccc1)N(C(=O)c1csnn1)c1ccccc1F (stereo not drawn) returned UHRF1 binding 4.5, MBD2 DNA inh 0.7, LEDGF integ inh 6.7, PLC-gamma1 inh 9.9*, PLCb3 inh 5.6, PLCg1 ctr 2.1 and PLCbeta3 conf -3.4.
`Cc1cccc(-c2cccc3c4c([nH]c23)[C@@H]2C[C@H](N(C)C(=O)NC3CCCCC3)[C@H]([C@H](C)O)CN2CC4)c1` gave UHRF1 binding -1.8, MBD2 DNA inh -1.6, LEDGF integ inh -2.7, PLC-gamma1 inh -105.0 and PLCb3 inh -145.5.
`Cc1ccc(C(C)C)cc1NC(=O)Nc1ccc([N+](=O)[O-])cc1` gave UHRF1 binding 0.3, MBD2 DNA inh -1.3, LEDGF integ inh 2.2, PLC-gamma1 inh 5.1, PLCb3 inh 11.7*, PLCg1 ctr 5.0 and PLCbeta3 conf 10.1.
Screening CC1(C)Cc2ccccc2C(/C(=N/O)C(N)=O)=N1 returned UHRF1 binding 2.5, MBD2 DNA inh -1.5, LEDGF integ inh 6.5, PLC-gamma1 inh 11.4*, PLCb3 inh 5.2, PLCg1 ctr 2.1 and PLCbeta3 conf 1.4.
CN(NS(=O)(=O)c1ccccc1)C(=O)c1ccccc1 was read as UHRF1 binding 4.1, MBD2 DNA inh -3.2, LEDGF integ inh 0.4, PLC-gamma1 inh 12.1*, PLCb3 inh 5.4, PLCg1 ctr 0.5 and PLCbeta3 conf 2.2.
COc1ccc(C2Nc3ccccc3C(=O)N2Cc2ccc(C)o2)cc1COc1c(C)cccc1C (stereo not drawn) was read as UHRF1 binding 2.0, MBD2 DNA inh 7.0, LEDGF integ inh -4.0, PLC-gamma1 inh -123.0 and PLCb3 inh -171.8.
CCCCCCSC1=C(C#N)C(=O)NC2(CCCCC2)S1 was read as UHRF1 binding 2.7, MBD2 DNA inh -3.2, LEDGF integ inh 12.4, PLC-gamma1 inh 13.8*, PLCb3 inh 7.8, PLCg1 ctr 1.3 and PLCbeta3 conf 0.4.
Screening CC(=O)c1ccc(N/N=C(/C(N)=O)C2=NC(C)(C)Cc3ccccc32)cc1 returned UHRF1 binding 0.6, MBD2 DNA inh -4.0, LEDGF integ inh -0.8, PLC-gamma1 inh 8.5 and PLCb3 inh 5.0.
Screening COc1ccc(NC(=O)C2CCN(C(=O)c3cccs3)CC2)cc1 returned UHRF1 binding 5.7, MBD2 DNA inh 4.6, LEDGF integ inh -3.2, PLC-gamma1 inh 9.6*, PLCb3 inh 5.9, PLCg1 ctr -5.5 and PLCbeta3 conf -4.7.
Screening CC1CCC2(CC1)CCN(CCCOC(=O)Nc1cccc(F)c1)C2=O (stereo not drawn) returned UHRF1 binding -0.2, MBD2 DNA inh 5.4, LEDGF integ inh 3.1, PLC-gamma1 inh 1.9 and PLCb3 inh 3.2.
For CC12CCC(C(=O)Nc3ccccc3-n3cccc3)(CC1=O)C2(C)C (stereo not drawn) the results were UHRF1 binding -3.9, MBD2 DNA inh 2.1, LEDGF integ inh -1.3, PLC-gamma1 inh -2.1 and PLCb3 inh 1.6.
`O=C(N[C@H]1C[C@@H]2O[C@H](CO)CC[C@@H]2O[C@@H]1CCc1ccc(-c2cccnc2)cc1)c1cccc(F)c1` gave UHRF1 binding 0.5, MBD2 DNA inh -1.2, LEDGF integ inh -0.4, PLC-gamma1 inh 0.3 and PLCb3 inh 1.3.
For COc1cc(C(c2c(C)[nH][nH]c2=O)c2c(C)[nH][nH]c2=O)cc([N+](=O)[O-])c1O the results were UHRF1 binding -9.9, MBD2 DNA inh -12.5, LEDGF integ inh 1.2, PLC-gamma1 inh 15.1*, PLCb3 inh 8.1, PLCg1 ctr 2.8 and PLCbeta3 conf 0.4.
For COc1cc(NC(=O)C2CCCN(S(=O)(=O)c3cccs3)C2)cc(OC)c1 (stereo not drawn) the results were UHRF1 binding -0.2, MBD2 DNA inh -0.4, LEDGF integ inh -2.0, PLC-gamma1 inh -1.6 and PLCb3 inh 0.7.
CC[C@@H](CCCc1ccc(OC)cc1)CCC(=O)N(c1ccccc1)c1ccccc1 was read as UHRF1 binding -0.5, MBD2 DNA inh -0.1, LEDGF integ inh -2.2, PLC-gamma1 inh -0.5 and PLCb3 inh 0.0.
